# Shown are actives, neighbours in structure and some others; about 2.4% of the full set was active somewhere.
# PfM18AAP inh-1: PfM18AAP enzyme inhibition; recombinant PfM18AAP, H-Glu-NHMec fluorogenic cleavage; inhibition, % at 7.35 µM; 1.2% of 290,000 active; AID 1822;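 active means inhibition above the campaign mean inhibition over all tested compounds plus 3 SD, cut at about 28% in these data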;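 further: 0% = plate median of test compound wells and 100% = 2 mM ZnCl2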
# MLLE-PAM2 inh: inhibitors of microRNA-mediated deadenylation, human PABP1 MLLE binding; GST-MLLE / FITC-PAM2 fluorescence polarization; inhibition, % at 20 µM; 0.36% of 360,000 active; AID 588489; in the data active means inhibition above about 35%, passing the limit was not always enough;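 further: plate controls were DMSO wells with GST-MLLE for no effect and wells lacking GST-MLLE protein for full effect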
# eIF4E-4G inh: blocks eIF4E binding to eIF4G; inhibition, % at 21.7 µM; AID 782; 0.37% of 220,000 active; TR-FRET eIF4E-eIF4GI(517-606) binding, 2 h;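 active means inhibition above about 30%, limit read from the data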;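 further: 0% = full FRET control wells and 100% = background wells lacking eIF4GI fragment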
# PERK inh: inhibitors of human PERK kinase; Q9NZJ5; CHO PERK-DD fusion, SEAP luminescence translation reporter; inhibition, % at 5.6 µM; 0.17% of 220,000 active; AID 1416;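 active means inhibition above the mean inhibition of all tested compounds plus 3 SD, set separately per screening campaign, cut at about 2.9% in these data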;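 further: PERK kinase domain activated by AP20187 dimerizer at 100 nM; 0% = DMSO with dimerizer and 100% = rapamycin at 8.4 µM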
# PABP polyA inh: blocks human PABP binding to poly(A) RNA; 1% of 290,000 active; P11940; fluorescence polarization; inhibition, % at 35 µM;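 further: calls also rest on retests at 20 µM and on dose response follow-up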
# eIF4H FP inh: inhibitors of RNA binding by human eIF4H | eIF4H fluorescence polarization binding assay | AID 2012 | inhibition, % at 35 µM | 0.94% of 290,000 active;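 further: calls also rest on retests at 20 µM and on dose response follow-up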
# PfM18AAP inh-2: confirmation of Plasmodium falciparum M18 aspartyl aminopeptidase inhibitors; shares compounds with PfM18AAP inh-1; recombinant PfM18AAP, H-Glu-NHMec fluorogenic cleavage; inhibition, % at 7.35 µM; 28% of 2,400 active; AID 2170;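 active means mean inhibition over replicate wells above the hit cutoff set for the earlier primary screen, cut at about 29% in these data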;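 further: 0% = median of test compound wells and 100% = 2 mM ZnCl2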
# CTSL1 confirm: counter-screen for PFM18AAP inhibitors: confirmation of human cathepsin L inhibitors; shares compounds with PfM18AAP inh-1; purified cathepsin L1, Z-Leu-Arg-MCA fluorescence; inhibition, % at 5.96 µM; 2,400 tested, under 10 active; AID 2178;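 active means average inhibition across replicates above the hit cutoff set in the earlier primary screen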;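 further: 0% = median of test compound wells and 100% = Z-Phe-Ala-diazomethylketone 1 µM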
# Target sequence (P07711 whole entry, looked up): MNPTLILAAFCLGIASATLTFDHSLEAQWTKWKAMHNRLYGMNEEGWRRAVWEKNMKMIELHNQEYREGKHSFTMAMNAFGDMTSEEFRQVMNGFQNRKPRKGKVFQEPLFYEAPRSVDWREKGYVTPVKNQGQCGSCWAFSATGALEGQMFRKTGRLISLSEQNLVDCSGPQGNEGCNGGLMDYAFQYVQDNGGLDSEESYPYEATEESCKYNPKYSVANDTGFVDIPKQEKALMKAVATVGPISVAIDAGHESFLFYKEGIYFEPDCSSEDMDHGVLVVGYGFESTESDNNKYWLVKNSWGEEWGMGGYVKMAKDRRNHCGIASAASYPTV
# Numbers without * were called inactive; i = inactive; ? = inconclusive; . = no result given. Unless noted, how the calls were made is not given here.
SMILES,PfM18AAP inh-1,MLLE-PAM2 inh,eIF4E-4G inh,PERK inh,PABP polyA inh,eIF4H FP inh,PfM18AAP inh-2,CTSL1 confirm
Cc1ccccc1-n1c(=O)cc(N2CCN(C(=O)c3ccco3)CC2)[nH]c1=O,0.0,19.4,4.6,0.5,-5.8,2.0,.,.
CC1(C(=O)Nc2cccc(C#N)c2)CCN1C(=O)Cc1ccc(-c2ccccc2)cc1 (centres undefined),.,3.1,.,.,.,.,.,.
CC(C)Cn1c2ccccc2c2cc(C(=O)O)ccc21,55.0*,1.6,12.3,1.9,-4.9,-13.2,-42.6,1.0
COc1ccc(-c2nn(-c3ccccc3)cc2/C=N/Nc2cccc(C(=O)O)c2)cc1,33.0*,-5.8,1.0,0.6,-9.9,18.7,-25.2,1.8
NC(=O)CSc1nc2c(sc(=S)n2-c2ccccc2)c(=O)[nH]1,0.4,6.8,.,.,3.5,0.0,.,.
COc1ccc2[nH]c(=O)c(CNc3ccccc3)cc2c1,11.5,3.6,-1.4,0.8,17.6,4.6,.,.
CCOC(=O)c1sc(N=NC2=C(O)CCCC2=O)c(C(=O)OCC)c1C,34.6*,-21.5,3.8,-0.1,29.3,92.1,-40.8,2.2
CCN(CC)c1ccc(/C=C(\C#N)c2ccccn2)cc1,5.0,-139.9,-2.4,-0.1,-0.5,54.3,.,.
N#CC1=C(N)OC2=C(C(=O)CCC2)C1c1ccccc1 (centres undefined),1.8,4.6,-4.4,0.7,-4.4,-2.1,.,.
O=C(COc1coc(CN2CCN(c3ccccc3)CC2)cc1=O)Nc1ccc(F)cc1,.,3.5,.,.,.,.,.,.
O=C(NCc1ccco1)C(c1ccccc1)N(Cc1cccnc1)C(=O)Cn1nnc2ccccc21 (centres undefined),-7.0,5.5,-17.1,0.9,-5.5,7.5,.,.
Cc1cc(C)c(S(=O)(=O)Nc2ccc(O)c(Sc3ncn[nH]3)c2)cc1C,52.2*,9.0,.,.,19.1,9.1,22.0,1.9
CC(Cl)C(=O)NNc1cccc(Cl)n1 (centres undefined),12.2,1.9,5.5,0.4,22.7,-7.5,.,.
CCNC(=O)c1cccc(S(=O)(=O)N2CCCCCC2)c1,36.2*,6.0,21.0,0.8,-7.9,-6.5,-36.0,0.1
Nc1nc2c(ncn2[C@@H]2O[C@H](CNC(=O)[C@H](N)Cc3ccccc3)[C@@H](O)[C@H]2O)c(=O)[nH]1,.,6.3,.,.,.,.,.,.
COc1ccc(NC(=O)c2sc3nc(N4CCOCC4)c4c(c3c2N)CC(C)(C)OC4)cc1,35.8*,7.5,.,.,-5.7,-0.9,-56.2,-7.7
COCCCNC(=O)Cn1cnc2sc(C)c(S(=O)(=O)N3CC(C)CC(C)C3)c2c1=O (centres undefined),1.1,9.1,.,.,-4.1,1.1,.,.
CC(=O)Oc1ccccc1/C=C/c1nc2ccccc2c(=O)o1,-7.2,-25.5,.,.,-0.2,15.5,.,.
CC1(OC(=O)CCc2ccccc2)C(=O)C=C2C=C(c3ccc(C#N)cc3)N(CC3CC3)C=C2C1=O (centres undefined),.,18.7,3.6,.,26.4,34.0,.,.
CC1(c2ccc([N+](=O)[O-])cc2)Nc2ccccc2S1 (centres undefined),35.5*,41.9*,.,.,-3.1,0.6,-29.2,0.4
CC(=O)Oc1ccc(/C=c2\sc3ncnn3c2=O)cc1,34.7*,-6.9,2.8,1.2,15.3,17.9,-11.4,-7.0
O=C(CCCn1c(SCC(=O)c2ccc(O)c(O)c2)nc2ccccc2c1=O)NCC1CCCO1 (centres undefined),52.8*,8.6,3.8,0.4,-1.1,0.9,38.5*,3.4
COc1ccc(Br)cc1CNc1ccc2[nH]c(=O)[nH]c2c1,-48.9,14.3,7.1,1.3,?,?,.,.
O=C(Cn1cncn1)c1ccc(Cl)cc1,59.0*,-4.1,.,.,0.7,-4.2,35.9*,2.5
Cc1cccn2cc(CNc3ccccc3)nc12,8.0,2.0,10.0,1.0,14.1,7.0,.,.
SMILES,PfM18AAP inh-1,MLLE-PAM2 inh,eIF4E-4G inh,PERK inh,PABP polyA inh,eIF4H FP inh,PfM18AAP inh-2,CTSL1 confirm
NC(=O)[C@@H]1CCCNc2c(I)cc([N+](=O)[O-])cc2C(=O)N[C@@H](CCC(=O)O)C(=O)N[C@@H](CO)C(=O)N1,-0.9,-13.9,2.8,0.7,3.5,6.9,.,.
CCc1nnc(N/N=C/c2c(Cl)cccc2Cl)n1N,55.8*,5.6,-0.5,1.3,1.6,-3.1,-39.8,1.7
CCCNC(=O)Cn1sc2nc(C)cc(C)c2c1=O,58.1*,20.8,1.4,1.1,3.6,-8.9,30.4*,0.9
Cc1cccc(NC(=O)C2C(c3ccccc3)C2(Cl)Cl)c1 (centres undefined),8.6,1.3,1.0,-0.5,-5.3,-3.2,.,.
Cc1ccc(C(c2sc3ncnn3c2O)N2CCC(C)CC2)cc1 (centres undefined),55.9*,-4.6,0.2,1.0,-4.3,7.9,-23.6,-0.4
CC(=O)NC(c1ccco1)c1ccc2cccnc2c1O (centres undefined),47.8*,21.7,-5.7,0.6,14.6,28.7,-13.4,5.2

# Source: PubChem BioAssay
